The whole screen tested about 360,000 compounds, of which about 17,000 (4.7%) were called active. Another 5% or so got no clear call; they are omitted. This is one part of a sample in which actives are shown more often than they occur. Rule as the data show it: active = activity change below about -50%; inconclusive = mostly about -30% to -49%; inactive = weaker than that.
Test: qHTS for Inhibitors of Inflammasome Signaling: IL-1-beta AlphaLISA Primary Screen
Conditions: THP-1 LPS/ATP IL-1B secretion, 16 h; at 57.5 µM, hits give low values
Excerpt: Inflammasomes are a set of intracellular multi-protein complexes that enable autocatalytic activation of inflammatory caspases and drive the innate immune response to counter harmful agents. […] A qHTS assay, based on AlphaLISA technology, was developed to screen the Molecular Libraries Small Molecule Repository (MLSMR) to look for novel inflammasome inhibitors. The assay detects IL-1B using AlphaLISA anti-IL-1B acceptor and donor beads. A decreased emission signal, indicating reduced IL-1B secretion, is the desired outcome for this assay. NIH Chemical Genomics Center [NCGC] NIH Molecular Libraries Probe Centers Network [MLPCN] MLPCN Grant: MH095513 Assay Provider: Shyam Biswal Ph.D., Johns Hopkins University Immunity. 2012 Jul 27;37(1):85-95. PMID: 22819042 [2] Curr Pharm Des. 2012;18(16):2320-8. PMID: 22390695
Three microliters containing 3000 THP-1 cells were dispensed into the wells of solid, white, tissue culture treated Greiner 1,536-well plates. Library compounds and positive control, Glyburide, were pin-transferred (23 nL) by a Kalypsys pin-tool equipped with a 1,536-pin array, resulting in final compound concentration ranges of 2.5 nM to 57.5 uM. After 1 hr of cell culture incubation (37 °C, 5% CO2), 1 microL of 1 microg/mL lipopolysaccharide (250 ng/mL, final) and 5 mM ATP (1.25 mM, final) were added to stimulate the cells. After 16 hr of cell culture incubation with the compounds, 1.5 uL of anti-IL-1B acceptor beads (6 ug/mL, final) and biotinylated antibody (0.6 nM, final) were added to the plate, followed by a 1 hr incubation at ambient temperature. To detect the secreted IL-1B, 1.5 uL of AlphaLISA SA-Donor beads (24 ug/mL, final) were added, followed by 30 min of incubation in the dark at ambient temperature. The AlphaLISA signal was read by a PerkinElmer EnVision plate reader with an ultrasensitive luminescence detector and 1536 Plate HTS AlphaScreen aperture (excitation of 680nm and emission of 615nm).
% is scaled to controls: 0 for no effect and ±100 for the full control effect.

Row | SMILES | activity change
1 | CN(C)c1ccc(/C=N/Nc2cc(N3CCOCC3)nc(N3CCOCC3)n2)cc1 | -1.5% (inactive)
2 | COc1cc(/C=N/NC(=O)Cc2ccccc2)cc(OC)c1OC | 11.4% (inactive)
3 | COc1ccc(-c2cc(NC=O)c3ncc(-c4cc(OC)c(OC)c(OC)c4)n3c2)c(OC)c1 | 39.1% (inactive)
4 | C[C@H](CO)N1C[C@H](C)[C@@H](CN(C)S(=O)(=O)c2ccc(F)cc2)OCc2cnnn2CCCC1=O | -17.7% (inactive)
5 | C(=N/Nc1cc(N2CCOCC2)nc(N2CCOCC2)n1)/c1ccccc1 | -78.9% (active)
6 | Nc1cc(=O)c2[nH]cnc2[nH]1 | 17.6% (inactive)
7 | Cc1csc(SCC(=O)Nc2ccc(C)c(S(=O)(=O)N(C)C)c2)n1 | 42.7% (inactive)
8 | CN(Cc1ccccc1)C(=O)COc1ccccc1 | -10.6% (inactive)
9 | COc1cc(/C=C2/C(=O)NN(c3cccc(Cl)c3)C2=O)cc(Br)c1O | -15.3% (inactive)
10 | O=C(c1cc(COc2ccc(F)cc2F)on1)N1CCOCC1 | 4.05% (inactive)
11 | COc1cccc(NC(=O)CCc2nnc3ccc(N4CCC(C)CC4)nn23)c1 | -6.48% (inactive)
12 | CC(C)Nc1nc(NCCOc2ccccc2Cl)c2sccc2n1 | -90.6% (active)
13 | COc1ccc(Nc2cc(=O)oc3ccccc23)cc1 | 34.3% (inactive)
14 | COc1ccc(-c2[nH]ncc2/C=N/NC(=O)c2cc(Br)ccc2O)c(OC)c1 | 86.3% (inactive)
15 | Oc1c(Cl)cc(Cl)cc1/C=N/c1ncn[nH]1 | -20.2% (inactive)
16 | Cn1c(=O)c2c(nc(OCc3cccnc3)n2Cc2ccccc2)n(C)c1=O | -9.43% (inactive)
17 | O=C(Cc1ccc(Cl)c(Cl)c1)Nc1ccc(SC(F)F)cc1 | -96% (active)
18 | CC(=O)/C(=N\Nc1ccc(Cl)cc1Cl)Sc1cccc2cccnc12 | -103% (active)
19 | COC(C[C@H](O)CC(=O)[C@@H](C)OCc1ccccc1)OC | -16.6% (inactive)
20 | Cc1cccc(C(=O)N2CCN(S(=O)(=O)N3CCCCC3)CC2)c1 | 0% (inactive)

Row | SMILES | activity change
21 | Cc1cc([N+](=O)[O-])c(=O)[nH]c1C | 26.9% (inactive)
22 | O=C(NCc1ccccc1)C1c2ccccc2OCC(=O)N1CCCN1CCOCC1 (centres undefined) | 89.8% (inactive)
23 | C[C@H](O)[C@@H]1C(=O)N2CCc3c([nH]c4ccccc34)[C@@H]2C[C@@H]1N(C)C(=O)Nc1ccc(F)cc1 | -16.5% (inactive)
24 | COc1cc(/C=N/O)cc(Br)c1OCc1cccc(Cl)c1 | -101% (active)
25 | N#Cc1c(N)n(CCOC(=O)c2ccc(Cl)cc2)c2nc3ccccc3nc12 | -16.3% (inactive)
26 | Cn1c(NC(=O)c2ccccc2)nc2ccccc21 | 35.1% (inactive)
27 | O=[N+]([O-])c1ccc(N=NNc2ccc([N+](=O)[O-])cc2)cc1 | -3.41% (inactive)
28 | CC(CC(=O)C1C(C)C=CCC1(C)C)NNC(N)=O (centres undefined) | 2.93% (inactive)
29 | C#CCOCCOCCOCCNc1nc(N2CCN(C(=O)CCCCCCCCCCNC(=O)[C@H]([C@@H](C)CC)n3cc(CCCCN=C(N)N)nn3)CC2)nc(N2CCN(C(=O)CCCCCCCCCCNC(=O)[C@H](CO)n3cc(CCCSC)nn3)CC2)n1 | -111% (active)
30 | CCc1nc2ccc(C(=O)N3CCC(O)(Cc4ccccc4)CC3)cn2c1N(C)C(=O)Cc1ccccc1 | 1.17% (inactive)
31 | CC=CCn1c(SCCCc2ccccc2)nc2c1c(=O)[nH]c(=O)n2C | 34.7% (inactive)
32 | COCCNC(=O)C1CCCN(Cc2ccccc2Cl)CC1 (centres undefined) | 21.5% (inactive)
33 | Cc1cccc(NC(=O)c2sc3nc(N4CCOCC4)c4c(c3c2N)CCCC4)c1 | 11.3% (inactive)
34 | NC(c1ccccc1)c1csc(NC(=O)Nc2cccc(C(F)(F)F)c2)n1 (centres undefined) | -106% (active)
35 | CCc1nc2c(OCCOc3ccccc3)cccn2c1N(C)C(=O)c1ccc(OC)cc1 | -0.0267% (inactive)
36 | COc1ccc(-c2ccc(CN3C(CC(C)C)C(=O)N(Cc4cn(CC5CCCCC5)nn4)CCS3(=O)=O)cc2)cc1 (centres undefined) | 18.2% (inactive)
37 | CCc1c(-c2ccc(F)cc2)ncn1Cc1cccc(-c2ccccc2)c1 | 4.55% (inactive)
38 | CCOc1nc(NCCN2CCOCC2)nc(Nc2ccc(C)cc2)n1 | -27.7% (inactive)
39 | O=[N+]([O-])c1ccccc1S(=O)(=O)Nc1cccc2cccnc12 | -99.8% (active)
40 | O=C(COC(=O)Cc1ccc(Cl)cc1Cl)NCc1ccco1 | 0.688% (inactive)

Row | SMILES | activity change
41 | CCOc1ccc2nc(N3CCCN(C(=O)Nc4ccccc4C)CC3)c(C#N)cc2c1 | -14.3% (inactive)
42 | CCOc1ccc(-n2c(N)c(C(=O)NCC3CCCO3)sc2=S)cc1 (centres undefined) | -28.6% (inactive)
43 | Cc1cc(Br)cn2c(Cc3ccccc3C(F)(F)F)c(-c3ccc(Cl)cc3)nc12 | 25.9% (inactive)
44 | CN(C)CCN1CCN(c2cc(-c3cccc(Cl)c3)nc3ccnn23)CC1 | 6.44% (inactive)
45 | O=S1(=O)CCN(C2CCCCCCCCCCC2)CC1 | 26.7% (inactive)
46 | COc1cccc(CN(C)C(=O)CC23CC4CC(CC(C4)C2)C3)c1OC | -55.8% (active)
47 | Oc1c(CN2CCOCC2)ccc(CN2CCOCC2)c1O | 14.4% (inactive)
48 | CCOc1ccc(S(=O)(=O)NCCC(=O)NCC(C)(C)N2CCOCC2)cc1 | 12.3% (inactive)
49 | COc1cc(C(=O)N(C)Cc2cccc(OC)c2OC)ccc1OCC(=O)Nc1cccc(C(F)(F)F)c1 | -57.3% (active)
50 | COC(=O)c1ccc(NC(=O)c2ccccc2NS(=O)(=O)c2ccccc2)cc1 | -61.7% (active)
51 | CCn1cc(C(=O)NCCCN2CCCCCC2)c(=O)c2cc(S(=O)(=O)N3CCc4ccccc4C3)ccc21 | -60.8% (active)
52 | CN(C)C(CNC(=O)c1cc2ccccc2o1)c1ccccc1 (centres undefined) | -4.24% (inactive)
53 | CCOc1ccc(C(=O)Nc2ccncc2)cc1 | -73.6% (active)
54 | Cc1cccc(N(C(=O)Cc2cccs2)C(C(=O)NC2CCCC2)c2ccsc2)c1 (centres undefined) | 0% (inactive)
55 | O=P(O)(CP(=O)(c1ccccc1)c1ccccc1)c1ccccc1O | -5.18% (inactive)
56 | CCc1cc2c(NC3CCCC3)ncnc2s1 | -11.8% (inactive)
57 | CC1(C(=O)NS(=O)(=O)c2cccc(OC(F)F)c2)CCN1C(=O)C1CC1 (centres undefined) | 0% (inactive)
58 | CCOC(=O)N1CCN(C(=O)C[C@@H]2C[C@@]3(C(=O)OC)CC(C)(C)CC=C3N(Cc3ccco3)C2=O)CC1 | 5.52% (inactive)
59 | COCCNC(=O)C1(C)CCCN(Cc2cccc(F)c2)C1 (centres undefined) | -12.6% (inactive)

From PubChem BioAssay AID743279 (National Center for Advancing Translational Sciences (NCATS), 2014)
